VHR inh abs: blocks human VHR1 dual specificity phosphatase; P51452; recombinant VHR phosphatase, pNPP absorbance; inhibition, % at 13.3 µM; 0.52% of 290,000 active; AID 1654; in the data active = inhibition above about 50%
Target sequence (P51452 whole entry, looked up): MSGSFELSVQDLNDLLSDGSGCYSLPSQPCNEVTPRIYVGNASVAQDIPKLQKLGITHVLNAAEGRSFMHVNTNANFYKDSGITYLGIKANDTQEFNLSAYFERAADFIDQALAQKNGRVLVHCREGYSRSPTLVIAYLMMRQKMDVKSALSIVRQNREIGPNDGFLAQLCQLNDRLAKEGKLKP
CCHF vOTU inh-1: blocks the CCHF virus ovarian tumor domain protease. CCHFV vOTU protease, Pep-AMC fluorescence. inhibition, % at 11.5 µM. 0.55% of 370,000 active
RecA intein inh: blocks M. tuberculosis RecA intein splicing; inhibition, % (test concentration not listed); 0.75% of 290,000 active; AID 2221; cell-free RecA intein splicing, fluorescence; in the data active = inhibition above about 30%
SARS 3CLpro inh: SARS-CoV 3CLpro protease inhibition; P0C6X7; inhibition, % at 6 µM; 0.14% of 290,000 active; recombinant SARS-CoV 3CLpro, quenched FRET peptide cleavage; in the data active = inhibition above about 12%
GFP chromo cs: counter-screen GFP chromophore formation inhibition | shares compounds with RecA intein inh | cell-free GFP chromophore formation, fluorescence | EC50, µM | 83% of 2,100 active | AID 434968; call rule not given here
CCHF vOTU inh-2: CCHFV vOTU protease inhibition, confirmation; shares compounds with CCHF vOTU inh-1; Recombinant CCHFV vOTU, Pep-AMC fluorescence; inhibition, % at 11.5 µM; 17% of 1,900 active
Numbers stand for hits; i = inactive; nt = not tested or not shown. In the library only some 1.5% were active in any assay of this set; here they are far more common. Rule as the data show it, unless noted: active = inhibition above about 30%; inactive = the rest.

SMILES	VHR inh abs	CCHF vOTU inh-1	RecA intein inh	SARS 3CLpro inh	GFP chromo cs	CCHF vOTU inh-2
CC(C)=CCC1=C(OCC(=O)O)C(=O)c2ccccc2C1=O	i	110.4	62.6	i	12	85.1
COc1ccc2cc(C3=CCCCC3)ncc2c1	nt	i	nt	nt	nt	nt
CCOC(=O)c1cc(C)sc1NC(=O)CSc1nnnn1C	i	i	i	i	nt	nt
COc1cc(/C=C2/SC(=S)NC2=O)ccc1OS(=O)(=O)c1ccc(C)cc1	i	nt	35.6	i	22.9	nt
COc1ccc(NC(=O)c2ccc(OCC3CCCO3)cc2)cc1Cl (stereo not given)	nt	i	nt	nt	nt	nt
O=C(COC(=O)c1cc(S(=O)(=O)N2CCOCC2)c(Cl)cc1Cl)c1ccc[nH]1	nt	i	nt	nt	nt	nt
O=C(N/N=C1\C/C(=N\NC(=O)c2ccncc2)c2ccccc21)c1ccncc1	i	93.3	94.6	i	1.15	82.9
COc1ccc(NC(=O)Nc2ccc(O)c3ccccc23)cc1	nt	82.1	67.4	nt	4.3	i
CC(=O)Nc1ccc(NC2=C(Cl)C(=O)c3ccccc3C2=O)cc1	i	i	i	i	nt	nt
CC(=O)Nc1ccc(NC(=O)C(Cc2ccccc2)NC(=O)C2CCC(C)CC2)cc1 (stereo not given)	i	i	i	i	nt	nt
COc1ccc(C2NC(=O)c3ccccc3O2)cc1OC (stereo not given)	i	i	i	i	nt	nt
COc1cc(Cc2nccc3cc(OC)c(OC)cc23)c(S(=O)(=O)O)cc1OC	i	71.1	41.9	i	i	i
CCC(c1ccccc1)c1nnc(NC(=O)c2ccco2)s1 (stereo not given)	i	i	i	i	nt	nt
Cc1ccsc1C(=O)N1CCC1(C)C(=O)NCc1cccnc1 (stereo not given)	nt	i	nt	nt	nt	nt
CC(C)(C)c1ccc(CC(=O)N2CCC2(C)C(=O)Nc2cnc3ccccc3c2)cc1 (stereo not given)	nt	i	nt	nt	nt	nt
Cc1ccc(NC2=C/C(=N/S(=O)(=O)c3cccs3)c3ccccc3C2=O)cc1	i	98.4	31.0	i	0.139	98.7
Cc1ccc(C)c(Sc2ccc(NC(=O)CCN3C(=O)NC4(CCCC4)C3=O)cc2)c1	nt	i	nt	nt	nt	nt
Cc1ccc2nc(-c3cccc(Br)c3)c(Cc3ccsc3)n2c1	nt	i	nt	nt	nt	nt
Nc1nc(=S)c2[nH]cnc2[nH]1	nt	i	nt	nt	nt	nt
CC(=O)OC12CCCN(C1)/C(=C/c1cccnc1)C2 (stereo not given)	nt	i	nt	nt	nt	nt
CC(C)(C)c1[nH]nc2c1C(c1cccnc1)C(C#N)=C(N)O2 (stereo not given)	i	i	i	i	nt	nt
CC(C)c1ccc(N2C(=O)C(Cl)=C(N3CCOCC3)C2=O)cc1	i	i	i	i	nt	nt
COc1ccc(C(=O)Nc2ccc(O)c3ccccc23)cc1	nt	30.6	98.0	nt	0.218	i
CC(=O)Nc1ccc(S(=O)(=O)/N=C2\C(=O)c3ccccc3C([O-])=C2n2cc[n+](-c3ccccn3)c2)cc1	i	67.8	85.3	i	6.15	58.1
NC(=O)C1CCN(C2=C(Cl)C(=O)c3ccccc3C2=O)CC1	i	57.7	43.0	i	0.538	82.9
SMILES	VHR inh abs	CCHF vOTU inh-1	RecA intein inh	SARS 3CLpro inh	GFP chromo cs	CCHF vOTU inh-2
O=C1C(Cl)=C(Nc2ccc3cn[nH]c3c2)C(=O)c2ccccc21	i	86.6	89.5	i	1.52	79.7
CN(CCc1ccccc1)C(C(=O)Nc1ccc2c(c1)OCCO2)C1CC1 (stereo not given)	nt	i	nt	nt	nt	nt
CCOC(=O)C(C(=O)OCC)c1cc(Br)c2noc3c2c1C(=O)c1ccccc1-3	i	35.3	82.1	i	3.3	i
CSc1nnc(NC(=O)c2ccco2)s1	i	i	i	i	nt	nt
Cc1cc(NC(=O)CCC(=O)N(c2ccccc2)C(C(=O)NC2CCCC2)c2ccccc2F)no1 (stereo not given)	i	i	i	i	nt	nt
Cc1ccc([N+](=O)[O-])cc1S(=O)(=O)Nc1ccc(C(=O)N2CCN(C(=O)c3ccco3)CC2)cc1	nt	i	nt	nt	nt	nt
CCCCCCCCCCOC(=O)Cn1c(COc2ccccc2)[n+](C)c2ccccc21	i	29.6	47.0	i	12.2	i
C[C@@H]1CN([C@@H](C)CO)C(=O)CCCn2cc(nn2)CO[C@H]1CN(C)C(=O)Nc1ccc2c(c1)OCCO2	nt	i	nt	nt	nt	nt
CC1=NN(c2ccc(C(=O)O)c(N)c2)C(=O)C1	i	82.8	69.3	i	2.62	i
CC(C)(C)c1ccc(S(=O)(=O)/N=C2\C=C(NS(=O)(=O)c3ccccc3)C(=O)c3ccccc32)cc1	i	54	63	i	7.9	nt
CCCCn1c(NC(=O)c2ccc(Br)o2)c(C(=O)OCC)c2nc3ccccc3nc21	i	i	i	i	nt	nt
O=S(=O)(Nc1c(O)ccc2ccccc12)c1cccc2ccccc12	nt	nt	84	nt	4.3	nt
CN(C)/C=C/C(=O)c1ccc2noc(-c3ccc(F)cc3)c2c1	i	i	30.7	i	i	nt
CCOc1ccc(S(=O)(=O)Nc2cc(SCC(=O)O)c(O)c3ccccc23)cc1	i	100.6	96.3	i	8.86	76.9
CC(=O)NC(NC(=S)Nc1ccc(C)cc1C)C(Cl)(Cl)Cl (stereo not given)	i	i	i	i	nt	nt
COc1ccc(-c2cc(=O)n(CCC#N)[nH]2)cc1	i	62.5	96.7	i	2.01	i
COc1ccc(CNC(=O)c2c(C)oc3c2C(=O)c2ccccc2C3=O)cc1	i	54.0	57.8	i	23.4	47.9
O=c1cc(-c2cccc3ccccc23)[nH][nH]1	i	i	92.5	i	3.46	nt
S=C(NCc1ccccc1)NC1CCSc2ccccc21 (stereo not given)	i	i	i	i	nt	nt
Cc1cc(=O)n(C2CCS(=O)(=O)C2)[nH]1 (stereo not given)	i	57.4	93.4	i	3.79	i
COc1cccc(C(c2c(C)[nH]n(-c3ccccc3)c2=O)c2c(C)[nH]n(-c3ccccc3)c2=O)c1O	nt	98.8	66.5	nt	1.48	i
COc1cc(C(=O)c2nccc3cc(OC)c(OC)cc23)c([N+](=O)[O-])cc1OC	i	103.1	95.3	i	0.389	72.3
Cn1c(=O)[nH]c(=O)c2c1nc(N1CCCCC1)n2CCSc1nc2ccccc2o1	i	i	i	i	nt	nt
CCc1ccc(S(=O)(=O)Nc2cc(SCC(=O)O)c(O)c3ccccc23)cc1	i	114.1	93.8	i	0.703	100.7
COCCOC(=O)C1=C(C)NC2=C(C(=O)CC(C)(C)C2)C1c1ccc2c(c1)OCO2 (stereo not given)	i	i	nt	i	nt	nt
O=C1c2oc3ccc(Cl)cc3c(=O)c2C(c2ccco2)N1CCN1CCOCC1 (stereo not given)	i	i	i	i	nt	nt
Cc1cccc(NC2=C(NC(=O)c3ccccc3)C(=O)c3ccccc3C2=O)c1	i	67.9	72.0	i	6.53	36.6
Cc1ccc(-c2onc3ccc(C(=O)/C=C/N(C)C)cc23)cc1	i	i	i	i	nt	nt
CC(=O)N(C1=C(N)C(=O)c2ccccc2C1=O)c1ccccc1	nt	72.6	87.5	i	4.34	63.9
O=C(NCc1ccccc1Cl)c1ccc(CS(=O)Cc2ccc(Cl)cc2)o1 (stereo not given)	i	i	i	i	nt	nt
